In experiment [1] the target is Tyrosine-protein kinase SYK (Homo sapiens) (UniProt P43405). The note with it: at 1 µM.
In experiment [2] the target is T1, Tyrosine-protein kinase Tec (Homo sapiens) (UniProt P42680).
T1 sequence (whole entry): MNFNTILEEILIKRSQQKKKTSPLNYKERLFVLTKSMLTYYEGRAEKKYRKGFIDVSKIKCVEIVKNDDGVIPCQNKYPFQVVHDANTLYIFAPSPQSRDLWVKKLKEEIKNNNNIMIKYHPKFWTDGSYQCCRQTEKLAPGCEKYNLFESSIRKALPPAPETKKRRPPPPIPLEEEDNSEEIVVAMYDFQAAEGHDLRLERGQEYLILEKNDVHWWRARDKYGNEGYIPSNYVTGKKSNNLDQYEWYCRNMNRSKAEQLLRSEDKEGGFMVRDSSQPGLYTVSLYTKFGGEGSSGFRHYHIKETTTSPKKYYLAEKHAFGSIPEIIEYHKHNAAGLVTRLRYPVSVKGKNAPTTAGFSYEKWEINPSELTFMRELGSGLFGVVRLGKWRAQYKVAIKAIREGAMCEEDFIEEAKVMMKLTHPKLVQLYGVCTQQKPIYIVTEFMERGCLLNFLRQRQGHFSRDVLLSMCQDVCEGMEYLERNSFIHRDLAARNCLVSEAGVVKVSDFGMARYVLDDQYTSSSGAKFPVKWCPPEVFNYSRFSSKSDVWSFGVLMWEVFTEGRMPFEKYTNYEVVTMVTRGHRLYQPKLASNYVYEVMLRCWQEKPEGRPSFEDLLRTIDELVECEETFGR
Particulars: at 0.1 µM.

The target in experiment [3] is T1, Tyrosine-protein kinase Tec (Homo sapiens). The note with it: at 1 µM.
In experiment [4] the target is Angiopoietin-1 receptor (Homo sapiens) (UniProt Q02763). The note with it: at 0.1 µM.
The target is the same in experiment [5]. Particulars: at 1 µM.
The target in experiment [6] is T2, Non-receptor tyrosine-protein kinase TNK1 (Homo sapiens) (UniProt Q13470).
T2 sequence (whole entry): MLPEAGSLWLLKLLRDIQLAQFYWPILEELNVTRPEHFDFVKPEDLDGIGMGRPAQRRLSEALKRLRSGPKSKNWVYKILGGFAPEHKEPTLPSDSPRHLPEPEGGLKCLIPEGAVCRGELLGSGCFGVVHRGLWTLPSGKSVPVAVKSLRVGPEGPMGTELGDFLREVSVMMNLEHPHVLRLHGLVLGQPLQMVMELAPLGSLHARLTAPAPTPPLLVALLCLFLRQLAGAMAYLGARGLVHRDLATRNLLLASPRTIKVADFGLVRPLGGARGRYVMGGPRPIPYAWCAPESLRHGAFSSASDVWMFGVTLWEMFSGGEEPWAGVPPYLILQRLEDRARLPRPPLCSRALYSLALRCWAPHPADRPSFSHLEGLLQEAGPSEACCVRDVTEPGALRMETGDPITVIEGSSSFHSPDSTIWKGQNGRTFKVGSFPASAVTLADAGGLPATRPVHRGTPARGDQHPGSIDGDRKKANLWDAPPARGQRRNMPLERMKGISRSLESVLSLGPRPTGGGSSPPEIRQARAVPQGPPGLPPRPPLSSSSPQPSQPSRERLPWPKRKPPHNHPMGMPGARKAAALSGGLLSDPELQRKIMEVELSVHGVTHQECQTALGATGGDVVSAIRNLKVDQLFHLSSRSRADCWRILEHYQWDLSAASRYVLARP
Particulars: at 0.1 µM.

For experiment [7], the target named is T2, Non-receptor tyrosine-protein kinase TNK1 (Homo sapiens). The note with it: at 1 µM.
Experiment [8] concerns the target Activated CDC42 kinase 1 (Homo sapiens) (UniProt Q07912). Particulars: at 0.1 µM.
For experiment [9] the target is unchanged. The note with it: at 1 µM.
Experiment [10] addresses High affinity nerve growth factor receptor (Homo sapiens) (UniProt P04629). The note with it: at 0.1 µM.

Inhibition data for 16 compounds are collected here from ChEMBL document CHEMBL1961873, “Compounds: GSK PKIS; Assays: Nanosyn kinase panel” (2012).

As a reminder, the inhibition is the relative decrease from the control value, in per cent.

High affinity nerve growth factor receptor (Homo sapiens), sequence (P04629 33-796 limits assumed): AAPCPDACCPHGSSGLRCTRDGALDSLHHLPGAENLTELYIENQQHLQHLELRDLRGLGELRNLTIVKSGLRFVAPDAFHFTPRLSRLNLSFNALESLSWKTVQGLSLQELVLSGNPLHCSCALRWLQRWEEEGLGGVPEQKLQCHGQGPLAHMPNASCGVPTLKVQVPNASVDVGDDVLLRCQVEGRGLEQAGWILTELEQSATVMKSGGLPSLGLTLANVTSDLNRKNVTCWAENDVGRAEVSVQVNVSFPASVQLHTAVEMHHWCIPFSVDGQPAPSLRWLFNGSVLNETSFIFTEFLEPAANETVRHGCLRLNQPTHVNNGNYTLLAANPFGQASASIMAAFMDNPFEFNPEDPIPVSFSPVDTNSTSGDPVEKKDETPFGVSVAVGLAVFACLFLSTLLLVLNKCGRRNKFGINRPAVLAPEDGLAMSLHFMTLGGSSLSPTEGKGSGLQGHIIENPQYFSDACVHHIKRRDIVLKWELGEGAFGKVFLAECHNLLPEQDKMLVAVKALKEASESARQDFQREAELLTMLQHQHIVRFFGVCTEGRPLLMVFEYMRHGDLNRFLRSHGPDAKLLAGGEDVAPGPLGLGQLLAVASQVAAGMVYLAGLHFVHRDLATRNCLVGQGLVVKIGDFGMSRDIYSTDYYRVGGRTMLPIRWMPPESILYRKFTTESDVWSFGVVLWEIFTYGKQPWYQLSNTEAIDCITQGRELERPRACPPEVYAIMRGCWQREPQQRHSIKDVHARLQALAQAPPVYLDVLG
Activated CDC42 kinase 1 (Homo sapiens), sequence (Q07912 whole entry, looked up): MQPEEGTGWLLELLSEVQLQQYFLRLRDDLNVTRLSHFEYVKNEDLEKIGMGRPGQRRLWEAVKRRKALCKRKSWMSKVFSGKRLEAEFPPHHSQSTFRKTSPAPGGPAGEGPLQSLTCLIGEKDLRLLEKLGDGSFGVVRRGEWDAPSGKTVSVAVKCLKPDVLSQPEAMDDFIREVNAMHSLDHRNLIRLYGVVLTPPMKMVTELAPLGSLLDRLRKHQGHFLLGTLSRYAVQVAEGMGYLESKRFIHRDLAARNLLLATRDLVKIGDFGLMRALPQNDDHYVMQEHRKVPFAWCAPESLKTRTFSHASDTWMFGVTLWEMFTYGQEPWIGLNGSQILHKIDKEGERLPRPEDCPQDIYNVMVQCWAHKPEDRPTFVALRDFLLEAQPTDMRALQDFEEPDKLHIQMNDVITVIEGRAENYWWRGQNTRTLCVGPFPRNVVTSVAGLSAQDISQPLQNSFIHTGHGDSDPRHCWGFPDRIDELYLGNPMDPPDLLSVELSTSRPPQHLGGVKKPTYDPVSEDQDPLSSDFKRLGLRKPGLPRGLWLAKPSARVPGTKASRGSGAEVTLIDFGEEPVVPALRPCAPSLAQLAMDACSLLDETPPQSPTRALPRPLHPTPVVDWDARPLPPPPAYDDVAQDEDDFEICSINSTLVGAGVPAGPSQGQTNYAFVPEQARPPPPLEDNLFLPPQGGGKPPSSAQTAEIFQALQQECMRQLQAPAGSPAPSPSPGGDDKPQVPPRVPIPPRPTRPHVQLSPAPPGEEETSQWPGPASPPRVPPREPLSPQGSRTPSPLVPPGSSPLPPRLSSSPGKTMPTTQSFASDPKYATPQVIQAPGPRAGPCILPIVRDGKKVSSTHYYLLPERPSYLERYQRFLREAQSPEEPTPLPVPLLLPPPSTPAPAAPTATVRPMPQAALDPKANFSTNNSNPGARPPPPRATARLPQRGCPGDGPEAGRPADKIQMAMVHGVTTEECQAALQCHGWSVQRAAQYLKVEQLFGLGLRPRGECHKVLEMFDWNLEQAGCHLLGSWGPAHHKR
Angiopoietin-1 receptor (Homo sapiens), sequence (Q02763 whole entry): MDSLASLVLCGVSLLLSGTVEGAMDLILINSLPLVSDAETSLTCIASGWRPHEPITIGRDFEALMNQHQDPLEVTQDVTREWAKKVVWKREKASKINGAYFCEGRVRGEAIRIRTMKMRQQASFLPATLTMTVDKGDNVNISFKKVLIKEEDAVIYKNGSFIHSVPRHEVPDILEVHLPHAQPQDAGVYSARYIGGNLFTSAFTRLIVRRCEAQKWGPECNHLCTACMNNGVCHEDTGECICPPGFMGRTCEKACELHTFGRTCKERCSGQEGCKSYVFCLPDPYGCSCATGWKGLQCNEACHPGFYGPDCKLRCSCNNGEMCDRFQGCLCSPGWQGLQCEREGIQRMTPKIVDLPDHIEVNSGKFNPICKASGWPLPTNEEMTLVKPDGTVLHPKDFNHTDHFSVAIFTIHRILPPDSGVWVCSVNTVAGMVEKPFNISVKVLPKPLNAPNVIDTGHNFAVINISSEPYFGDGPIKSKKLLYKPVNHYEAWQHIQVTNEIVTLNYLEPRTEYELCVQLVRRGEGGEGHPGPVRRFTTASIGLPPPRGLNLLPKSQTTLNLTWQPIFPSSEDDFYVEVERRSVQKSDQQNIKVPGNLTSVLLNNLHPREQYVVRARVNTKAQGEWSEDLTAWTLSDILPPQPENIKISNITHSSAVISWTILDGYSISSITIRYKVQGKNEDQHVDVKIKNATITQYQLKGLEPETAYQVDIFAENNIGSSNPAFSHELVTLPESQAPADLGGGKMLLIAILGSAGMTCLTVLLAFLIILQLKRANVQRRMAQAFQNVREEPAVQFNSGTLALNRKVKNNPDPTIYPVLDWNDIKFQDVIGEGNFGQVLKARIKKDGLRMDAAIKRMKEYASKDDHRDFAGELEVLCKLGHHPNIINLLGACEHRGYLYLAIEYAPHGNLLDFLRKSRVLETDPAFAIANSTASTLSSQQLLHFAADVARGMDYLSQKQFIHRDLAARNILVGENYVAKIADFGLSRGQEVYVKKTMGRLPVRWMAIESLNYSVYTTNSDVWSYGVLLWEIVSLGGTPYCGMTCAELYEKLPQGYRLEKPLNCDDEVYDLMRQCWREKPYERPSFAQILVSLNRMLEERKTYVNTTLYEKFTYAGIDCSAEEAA

As to `O=C1NC(=O)C(c2ccccc2Cl)=C1Nc1cccc(O)c1`, the inhibition in experiment [1] is -0.68%; in experiment [2], 3.78%; in [3], 4.55%; in [4] it was 1.47%; in experiment [5] it was 5.97%; in [6], 3.82%. For the same compound, the inhibition was found to be 2.57% in experiment [7], 1.29% in [8], 3.26% in experiment [9] and 4.19% in [10].
As for `CN(C)c1cc2c(Nc3ccc4nc(Cc5ccccc5)[nH]c4c3)ncnc2cn1`, the inhibition in [1] worked out at 1.5%; in experiment [2] it was 5.94%; in experiment [3] it was 11.9%; in experiment [4], 3.86%; in [5], 4.47%; in experiment [6] it was 6.39%. Besides, the inhibition is 21% in [7], 1.01% in experiment [8], 4.65% in experiment [9] and 4.28% in [10].
Take `CS(=O)(=O)CCNCc1ccc(-c2ccc3ncnc(Nc4ccc(OCc5ccccc5)c(Cl)c4)c3c2)o1`: the inhibition was 1.51% in experiment [1]; -0.91% in experiment [2]; 0.89% in experiment [3]; 7.47% in experiment [4]; 9.67% in [5]; 2.4% in experiment [6]. For the same compound, the inhibition is 11.3% in experiment [7], -0.1% in [8], 0.61% in experiment [9] and 2.31% in experiment [10].
As to `COc1ccc(-c2ccncc2)cc1C(N)=O`, the inhibition in experiment [1] came to 0.26%; in [2], 6.14%; in [3], 5.31%; in experiment [4], 5.23%; in experiment [5] it was 6.4%; in experiment [6], 3.12%. The inhibition in experiment [7] amounted to 5.16%; in [8], 1.17%; in [9], 2.39%; in experiment [10], 1.19%.
Take `CC1=C(C(=O)Nc2ccc3[nH]ncc3c2)C(c2ccc(Cl)c(Cl)c2)CC(=O)N1` (stereo not given): the inhibition in experiment [1] was 1.43%; in [2] it was 2.26%; in experiment [3], 6.35%; in experiment [4], 2.31%; in [5] it was 4.81%; in experiment [6], -0.39%. Further, the inhibition in experiment [7] was found to be 9.22%; in experiment [8], 0.3%; in [9] it was 1.41%; in [10], 2.44%.
As for `Fc1cccc(COc2ccc(Nc3ncnc4sc(-c5cccs5)cc34)cc2Cl)c1`, the inhibition in experiment [1] was 1.01%; in experiment [2], -0.73%; in experiment [3], 1.47%; in experiment [4], 1.07%; in experiment [5], 2.01%; in experiment [6], 3.5%. The inhibition is 4.12% in [7], -0.19% in experiment [8], 1.13% in experiment [9] and 1.3% in experiment [10].
In the case of `COC(=O)Nc1nc2cc(Oc3cccc(NC(=O)Nc4cc(C(F)(F)F)ccc4F)c3)ccc2[nH]1`, the inhibition in experiment [1] is -0.22%; in experiment [2] it was 1.48%; in [3] it was 2.64%; in [4], 1.09%; in [5], 5.44%; in [6], -0.45%. In addition, the inhibition in [7] is -3.58%; in experiment [8] it was -0.5%; in experiment [9], -1.08%; in experiment [10] it was -2.72%.
As for `CS(=O)(=O)CCNCc1nc(-c2ccc3ncnc(Nc4ccc(F)c(Cl)c4)c3c2)cs1`, the inhibition is -0.34% in experiment [1]; 3.79% in [2]; 9.13% in [3]; 7.71% in [4]; 5.89% in experiment [5]; 4.58% in experiment [6]. Also, the inhibition in [7] amounted to 27.1%; in experiment [8], 0.19%; in [9] it was 2.87%; in [10], 3.85%.
On to `O=C1NC(=O)C(c2cccc(Cl)c2)=C1Nc1ccc(O)c(Cl)c1`, for which the inhibition in [1] was determined as 0.79%; in [2], 1.84%; in experiment [3], 1.44%; in experiment [4], 1.54%; in [5], 3.61%; in experiment [6], 0.52%. Besides, the inhibition in [7] was 8.8%; in experiment [8], -0.75%; in experiment [9], -0.58%; in experiment [10], -3.23%.
On to `CCn1c(-c2nonc2N)nc2cnc(Oc3cccc(NC(=O)c4ccc(OCCN5CCOCC5)cc4)c3)cc21`, for which the inhibition was determined as 1.88% in [1]; 3.35% in [2]; 5.81% in experiment [3]; 3.75% in experiment [4]; 6.59% in experiment [5]; 0.95% in experiment [6]. For the same compound, the inhibition in experiment [7] was 5.9%; in experiment [8], -0.31%; in experiment [9], -0.19%; in experiment [10], 4.32%.
As for `CC1=C(C(=O)Nc2ccc3[nH]ncc3c2)C(c2ccc3ccccc3c2)CC(=O)N1` (stereo not given), the inhibition in [1] came to 2.59%; in [2], 2.81%; in [3] it was 9.73%; in experiment [4], 3.02%; in experiment [5] it was 8.68%; in experiment [6], 3.25%. Also, the inhibition in experiment [7] was 22.4%; in [8] it was 2.91%; in experiment [9], 20.3%; in experiment [10] it was 3.43%.
As for `CN1CCC(C(=O)Nc2n[nH]c3nnc(-c4ccccc4)cc23)CC1`, the inhibition was -1.15% in experiment [1]; 3.47% in experiment [2]; 4.52% in experiment [3]; 2.55% in experiment [4]; 7% in experiment [5]; 2.98% in experiment [6]. Besides, the inhibition in experiment [7] worked out at 7.95%; in experiment [8] it was 1.4%; in experiment [9], 1.85%; in [10], 0.43%.
On to `CCN1CCC(CC(=O)Nc2n[nH]c3nc(-c4cccs4)c(Br)cc23)CC1`, for which the inhibition in [1] is 0.14%; in experiment [2], -2%; in experiment [3], -2.77%; in experiment [4], 9.68%; in [5], 11.1%; in experiment [6], -7.55%. The inhibition was 4.72% in [7], -0.98% in experiment [8], -0.2% in [9] and -0.5% in [10].
Turning to `CC(C)=Cc1cccc2c1/C(=N/Nc1ccc(S(N)(=O)=O)cc1)C(=O)N2`, the inhibition in experiment [1] is -2.03%; in experiment [2], 2.44%; in [3], 10.1%; in experiment [4], 0.37%; in experiment [5], 3.74%; in experiment [6], 9.88%. Besides, the inhibition in experiment [7] is 65.6%; in experiment [8], 0.01%; in experiment [9] it was 2.76%; in experiment [10], 6.87%.
As for `Cc1cc(O)cc(C)c1/C=C/c1cncc(-c2nn[nH]n2)c1`, the inhibition in experiment [1] was -1.42%; in [2], 15.1%; in [3] it was 65%; in [4], 4%; in [5] it was 4.4%; in experiment [6], 35.1%. Moreover, the inhibition in experiment [7] came to 84.2%; in [8] it was 1.68%; in [9], 22%; in [10], 3.09%.
Consider `NC(=O)c1cccc(Nc2nccc(Nc3cccc4[nH]ncc34)n2)c1`, for which the inhibition is 25.4% in experiment [1]; 17.4% in experiment [2]; 62.5% in experiment [3]; 9.12% in experiment [4]; 47.5% in [5]; 6.88% in experiment [6]. In addition, the inhibition in experiment [7] worked out at 58.3%; in [8], 5.44%; in experiment [9] it was 47.8%; in [10], 0.29%.
